Measured values published in PubChem BioAssay (NCI).
The panel holds about 83,000 compounds, 20% with a hit somewhere; the sample as a whole holds those more often.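 Results are percent growth after 48 hours of single-concentration exposure. 100 means growth as in untreated cells, lower positive values show inhibition; negative values down to -100 show cell death.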 The source made the active and inactive calls. Rule for the calls: active = growth percent below 10; inactive = the rest.

Key:
Experiment in all cases: NCI-60 one-dose screen, 48 h (100 = growth as untreated, 0 = no growth, -100 = all killed)
Conditions in all cases: 10 µM unless noted
[1] = test system: NCI-H23 lung
[2] = test system: NCI-H226 lung
[3] = test system: NCI-H322M lung
[4] = test system: HOP-62 NSCLC
[5] = test system: NCI-H460 lung
[6] = test system: HOP-92 NSCLC
[7] = test system: NCI-H522 lung
[8] = test system: A549/ATCC NSCLC
[9] = test system: 786-0 renal
[10] = test system: COLO 205 colon
[11] = test system: DU-145 prostate
[12] = test system: K-562 leukemia
[13] = test system: MALME-3M melanoma
[14] = test system: MDA-MB-231 breast
[15] = test system: RXF 393 renal
[16] = test system: SF-268 CNS
[17] = test system: SF-295 CNS
[18] = test system: SF-539 CNS
[19] = test system: UACC-257 melanoma
[20] = test system: M14 melanoma

Measured: growth

COc1ccc2c(c1OC)CO[C@@H]2[C@H]1c2c(cc3c(c2OC)OCO3)CCN1S(=O)(=O)c1cn(C)cn1
inactive: [1] 32.9% | [2] 73.6% | [3] 48% | [4] 30.9% | [6] 60.7% | [7] 19.4% | [8] 21.2% | [9] 41.9% | [11] 11.1% | [12] 10.7% | [13] 45.6% | [14] 30.4% | [16] 40.8% | [17] 14.5% | [19] 56.2%
active: [5] 6.13% | [10] 0.532% | [15] -27.9% | [18] -14.2% | [20] 3.48%

O=C(Nc1nc(-c2ccc(Cl)cc2)nc2c1sc(=S)n2-c1ccccc1)C(F)(F)F
inactive: [1] 49.2% | [2] 23.7% | [3] 49.4% | [5] 13.6% | [7] 25.2% | [8] 19.5% | [10] 21% | [11] 37.5% | [12] 57.2% | [13] 21.2% | [14] 37.5% | [15] 29% | [16] 36.1% | [19] 51.1% | [20] 40.3%
active: [4] 9.09% | [6] -4.79% | [9] -72.1% | [17] 7.16% | [18] 8.63%

Oc1c(I)cc(I)cc1CNCCN(Cc1ccccn1)Cc1ccccn1
active: [1] -14% | [2] -65.1% | [3] -30.4% | [4] -65.1% | [5] -56.5% | [6] -61.8% | [7] -27.6% | [8] -33.3% | [9] -95.2% | [10] -34.6% | [11] -74.1% | [12] 0.636% | [13] -62.1% | [14] -36.1% | [15] -85.5% | [16] 1.18% | [17] -84.6% | [18] -56.6% | [19] -58.7% | [20] -32.5%

COc1c(C(=O)Nc2ccc(C)c(Br)c2)ccc2ccccc12
inactive: [1] 90.6% | [2] 103% | [3] 104% | [4] 99.8% | [5] 102% | [6] 105% | [7] 85% | [8] 87.9% | [9] 96.5% | [10] 101% | [11] 96.8% | [12] 41.9% | [13] 84.4% | [14] 104% | [15] 81.1% | [16] 96.5% | [17] 90.6% | [18] 92.2% | [19] 98.3% | [20] 81.1%

COc1ccc(-c2cc(-c3cccnc3)nc3sc4c(=O)[nH]c(-c5ccc(Cl)cc5)nc4c23)cc1OC
inactive: [1] 98.8% | [2] 79.1% | [3] 104% | [4] 88.3% | [5] 90.9% | [6] 75.1% | [7] 78.6% | [8] 82.8% | [9] 89.2% | [10] 91.2% | [11] 105% | [12] 85.7% | [13] 115% | [14] 76.7% | [15] 103% | [16] 93.4% | [17] 99.5% | [18] 96.1% | [19] 97.5% | [20] 106%

CCOCCNC1=C(Cl)C(=O)c2ccccc2C1=O
inactive: [1] 80.7% | [2] 121% | [3] 108% | [4] 110% | [5] 94.9% | [6] 127% | [7] 82.9% | [8] 101% | [9] 105% | [10] 130% | [11] 76.3% | [12] 91.8% | [13] 106% | [14] 116% | [15] 123% | [16] 101% | [17] 95.1% | [18] 121% | [19] 98.2% | [20] 110%

Cn1cc(C(=O)c2nc(-c3c[nH]c4ccccc34)no2)c2cc(F)ccc21
inactive: [1] 65.1% | [2] 75.7% | [3] 62.3% | [4] 30.5% | [5] 14.1% | [6] 43.6% | [8] 40.6% | [9] 54.6% | [10] 34.7% | [11] 72.5% | [12] 16.7% | [13] 37.3% | [14] 57.1% | [15] 89.9% | [16] 54.9% | [17] 20.7% | [18] 30% | [19] 51.2% | [20] 33%
active: [7] 2.36%
